The full data set covers some 7,900 targets. This sample favours those with a hit. About 0.6% of all pairs of compound and target were hits. Values without a mark were called inactive.

The values that follow come from the supplement of paper PMC10849652.

Sequence of UniProt P04035 (P04035 whole entry, looked up): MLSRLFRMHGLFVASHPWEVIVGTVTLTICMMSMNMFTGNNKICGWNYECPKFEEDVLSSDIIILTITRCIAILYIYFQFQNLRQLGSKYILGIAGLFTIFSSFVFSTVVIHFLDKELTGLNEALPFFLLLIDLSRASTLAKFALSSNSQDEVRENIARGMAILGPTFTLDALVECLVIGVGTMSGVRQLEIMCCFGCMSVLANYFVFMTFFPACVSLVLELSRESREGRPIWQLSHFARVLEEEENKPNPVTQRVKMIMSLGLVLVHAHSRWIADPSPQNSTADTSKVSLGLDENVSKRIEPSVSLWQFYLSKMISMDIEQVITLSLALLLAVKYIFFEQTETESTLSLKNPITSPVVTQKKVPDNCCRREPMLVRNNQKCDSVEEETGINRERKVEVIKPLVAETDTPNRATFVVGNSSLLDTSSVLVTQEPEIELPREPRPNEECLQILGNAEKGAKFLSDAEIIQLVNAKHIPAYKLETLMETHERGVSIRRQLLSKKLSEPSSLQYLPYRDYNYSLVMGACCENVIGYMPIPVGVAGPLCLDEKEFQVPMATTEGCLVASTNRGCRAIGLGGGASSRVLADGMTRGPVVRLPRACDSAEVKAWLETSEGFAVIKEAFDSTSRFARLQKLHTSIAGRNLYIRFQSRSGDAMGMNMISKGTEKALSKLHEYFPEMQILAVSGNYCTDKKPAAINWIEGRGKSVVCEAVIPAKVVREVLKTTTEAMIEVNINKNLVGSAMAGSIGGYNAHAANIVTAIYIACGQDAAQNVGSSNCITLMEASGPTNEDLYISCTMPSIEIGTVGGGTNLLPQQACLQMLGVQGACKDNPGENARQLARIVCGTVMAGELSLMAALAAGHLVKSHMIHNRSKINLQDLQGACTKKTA
Sequence of UniProt Q8IWJ2 (Q8IWJ2 whole entry, looked up): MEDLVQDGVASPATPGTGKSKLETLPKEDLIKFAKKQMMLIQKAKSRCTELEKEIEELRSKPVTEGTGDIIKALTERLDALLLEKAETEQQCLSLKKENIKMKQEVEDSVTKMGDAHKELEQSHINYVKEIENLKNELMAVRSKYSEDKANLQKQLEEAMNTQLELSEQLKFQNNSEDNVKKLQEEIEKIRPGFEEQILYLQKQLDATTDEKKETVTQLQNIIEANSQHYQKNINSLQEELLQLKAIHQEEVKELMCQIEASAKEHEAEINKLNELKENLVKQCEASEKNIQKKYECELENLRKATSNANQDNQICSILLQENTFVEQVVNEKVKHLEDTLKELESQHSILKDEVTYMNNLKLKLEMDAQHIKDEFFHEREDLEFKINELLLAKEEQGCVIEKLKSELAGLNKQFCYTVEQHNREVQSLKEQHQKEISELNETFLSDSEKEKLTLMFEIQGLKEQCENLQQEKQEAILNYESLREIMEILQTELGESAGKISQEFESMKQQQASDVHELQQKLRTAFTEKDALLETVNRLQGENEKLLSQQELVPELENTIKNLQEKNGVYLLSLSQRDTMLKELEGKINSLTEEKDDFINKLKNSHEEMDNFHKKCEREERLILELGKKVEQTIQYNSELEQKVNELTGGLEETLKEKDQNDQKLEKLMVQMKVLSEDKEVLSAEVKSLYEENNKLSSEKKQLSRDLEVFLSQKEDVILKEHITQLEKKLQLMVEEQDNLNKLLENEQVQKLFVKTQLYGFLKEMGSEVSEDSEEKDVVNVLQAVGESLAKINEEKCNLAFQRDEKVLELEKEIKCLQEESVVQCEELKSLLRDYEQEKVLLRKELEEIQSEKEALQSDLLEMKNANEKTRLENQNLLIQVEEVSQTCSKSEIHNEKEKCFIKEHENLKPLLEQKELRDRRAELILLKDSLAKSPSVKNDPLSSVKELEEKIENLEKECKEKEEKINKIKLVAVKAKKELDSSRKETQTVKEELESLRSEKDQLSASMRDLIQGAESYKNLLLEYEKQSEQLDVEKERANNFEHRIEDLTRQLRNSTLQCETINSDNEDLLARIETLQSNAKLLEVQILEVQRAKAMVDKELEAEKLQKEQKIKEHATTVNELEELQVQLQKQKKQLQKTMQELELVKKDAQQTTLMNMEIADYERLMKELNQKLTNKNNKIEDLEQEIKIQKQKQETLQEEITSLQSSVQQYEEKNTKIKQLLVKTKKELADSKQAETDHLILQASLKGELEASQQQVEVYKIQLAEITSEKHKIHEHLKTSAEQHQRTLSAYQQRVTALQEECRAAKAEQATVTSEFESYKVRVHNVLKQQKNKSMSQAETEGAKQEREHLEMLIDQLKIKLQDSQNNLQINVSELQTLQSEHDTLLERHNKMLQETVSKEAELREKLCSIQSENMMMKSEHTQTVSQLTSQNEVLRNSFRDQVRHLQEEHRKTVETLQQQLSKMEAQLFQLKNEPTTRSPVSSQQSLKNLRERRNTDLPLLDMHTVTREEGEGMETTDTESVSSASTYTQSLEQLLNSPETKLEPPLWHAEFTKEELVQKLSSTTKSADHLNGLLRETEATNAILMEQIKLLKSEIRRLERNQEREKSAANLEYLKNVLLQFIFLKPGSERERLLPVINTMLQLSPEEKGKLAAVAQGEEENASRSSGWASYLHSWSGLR
Sequence of UniProt Q9P2H3 (Q9P2H3 whole entry, looked up): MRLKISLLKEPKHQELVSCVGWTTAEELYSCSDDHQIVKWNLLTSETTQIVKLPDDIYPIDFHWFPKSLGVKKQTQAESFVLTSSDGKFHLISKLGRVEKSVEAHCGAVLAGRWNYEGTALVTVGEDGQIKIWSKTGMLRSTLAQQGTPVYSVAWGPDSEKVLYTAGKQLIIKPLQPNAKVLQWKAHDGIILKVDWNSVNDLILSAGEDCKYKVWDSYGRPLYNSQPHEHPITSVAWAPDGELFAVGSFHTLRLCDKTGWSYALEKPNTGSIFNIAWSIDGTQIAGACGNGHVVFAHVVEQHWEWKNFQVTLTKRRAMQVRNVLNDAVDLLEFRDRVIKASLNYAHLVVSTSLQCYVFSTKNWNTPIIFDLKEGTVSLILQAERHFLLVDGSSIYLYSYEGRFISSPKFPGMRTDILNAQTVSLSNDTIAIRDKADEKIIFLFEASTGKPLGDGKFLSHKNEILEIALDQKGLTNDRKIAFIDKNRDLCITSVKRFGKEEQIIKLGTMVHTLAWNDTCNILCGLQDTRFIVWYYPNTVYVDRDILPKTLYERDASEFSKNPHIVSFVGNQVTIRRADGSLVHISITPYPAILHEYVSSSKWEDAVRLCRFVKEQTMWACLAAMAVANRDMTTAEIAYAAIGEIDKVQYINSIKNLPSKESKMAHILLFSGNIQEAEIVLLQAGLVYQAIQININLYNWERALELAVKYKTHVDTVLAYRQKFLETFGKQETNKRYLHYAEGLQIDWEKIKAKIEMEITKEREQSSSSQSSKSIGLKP
Sequence of UniProt Q10472 (Q10472 whole entry, looked up): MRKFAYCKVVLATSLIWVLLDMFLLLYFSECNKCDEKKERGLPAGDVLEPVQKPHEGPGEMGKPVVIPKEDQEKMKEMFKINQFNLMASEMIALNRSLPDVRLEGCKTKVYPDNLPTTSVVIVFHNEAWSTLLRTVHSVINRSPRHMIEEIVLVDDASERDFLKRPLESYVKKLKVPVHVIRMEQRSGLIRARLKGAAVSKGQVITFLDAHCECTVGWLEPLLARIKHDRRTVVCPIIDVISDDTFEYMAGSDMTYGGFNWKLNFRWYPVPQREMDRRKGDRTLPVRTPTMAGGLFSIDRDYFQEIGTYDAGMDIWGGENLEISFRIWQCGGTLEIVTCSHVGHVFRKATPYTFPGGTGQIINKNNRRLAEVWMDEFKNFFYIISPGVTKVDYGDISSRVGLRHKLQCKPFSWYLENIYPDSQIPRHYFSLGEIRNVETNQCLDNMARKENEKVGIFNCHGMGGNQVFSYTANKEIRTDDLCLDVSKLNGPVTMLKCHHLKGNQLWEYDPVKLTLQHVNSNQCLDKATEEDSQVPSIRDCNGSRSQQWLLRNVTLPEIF
Sequence of UniProt P49840 (P49840 whole entry, looked up): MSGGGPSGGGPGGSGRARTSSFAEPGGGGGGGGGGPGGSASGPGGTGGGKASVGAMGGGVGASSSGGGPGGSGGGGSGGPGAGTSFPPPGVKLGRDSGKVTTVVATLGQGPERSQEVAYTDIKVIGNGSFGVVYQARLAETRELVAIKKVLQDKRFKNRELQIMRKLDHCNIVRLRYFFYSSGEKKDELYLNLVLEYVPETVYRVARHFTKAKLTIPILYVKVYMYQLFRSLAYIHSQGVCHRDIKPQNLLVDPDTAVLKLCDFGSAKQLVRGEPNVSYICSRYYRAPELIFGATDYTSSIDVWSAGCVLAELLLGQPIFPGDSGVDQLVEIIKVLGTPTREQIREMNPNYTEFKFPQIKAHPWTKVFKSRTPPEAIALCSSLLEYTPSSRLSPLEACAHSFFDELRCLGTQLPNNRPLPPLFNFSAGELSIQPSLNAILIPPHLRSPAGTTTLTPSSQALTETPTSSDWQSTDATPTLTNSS
Sequence of UniProt P31943 (P31943 whole entry, looked up): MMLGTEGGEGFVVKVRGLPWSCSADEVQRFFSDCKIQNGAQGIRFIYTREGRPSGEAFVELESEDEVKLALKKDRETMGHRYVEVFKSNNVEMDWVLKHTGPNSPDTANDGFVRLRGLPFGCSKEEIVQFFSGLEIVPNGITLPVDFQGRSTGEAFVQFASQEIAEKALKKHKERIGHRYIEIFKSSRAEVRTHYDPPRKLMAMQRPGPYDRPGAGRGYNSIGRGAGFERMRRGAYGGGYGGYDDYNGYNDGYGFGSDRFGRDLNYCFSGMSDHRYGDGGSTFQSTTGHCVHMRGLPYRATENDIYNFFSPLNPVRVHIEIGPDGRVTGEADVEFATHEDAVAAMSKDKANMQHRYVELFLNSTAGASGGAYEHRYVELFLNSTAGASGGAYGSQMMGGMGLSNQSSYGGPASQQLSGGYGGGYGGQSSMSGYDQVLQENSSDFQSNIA
Sequence of UniProt Q7Z4H3 (Q7Z4H3 whole entry, looked up): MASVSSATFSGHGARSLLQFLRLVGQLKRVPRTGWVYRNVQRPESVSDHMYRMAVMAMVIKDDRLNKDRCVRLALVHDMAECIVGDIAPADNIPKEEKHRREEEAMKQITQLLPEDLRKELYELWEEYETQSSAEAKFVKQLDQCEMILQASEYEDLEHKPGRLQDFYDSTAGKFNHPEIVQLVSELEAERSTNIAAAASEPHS

Compound in one test: CC(C)C[C@@H](C=O)NC(=O)[C@H](CC(C)C)NC(=O)[C@H](CC(C)C)NC(=O)OCc1ccccc1
Briefly: log2 fold change, soluble protein after heating vs DMSO (PISA); higher = thermal stabilisation; K562 cells, 10 uM, 30 min; active = over 0.2 and 3.5 SD of the protein, either way, in both replicates (recomputed). Summed up: (§1)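 Soluble protein was quantified by TMTpro 16plex LC-MS/MS after channel sums were equalised. It was obtained as the supernatant after 21,000xg for 90 min from pooled aliquots of K562 cells (2×10^6 cells/mL, 10 μM compound, 30 min) heated for 3 min across 48°C-58°C and extracted in PBS with 0.5% NP-40 at 4°C. Thermal stability values are relative to control samples and come from duplicates. They are given as log2 fold changes.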
Regarding GNB2 (UniProt P62879), the log2 fold change was -0.025.
With GTF2B (UniProt Q00403), the log2 fold change is 0.068.
Take GTF2E1 (UniProt P29083): the log2 fold change is 0.016.
On the same count and under the same terms, the result for GPX4 (UniProt P36969) reads -0.462 (active); that for HMGB3 (UniProt O15347), 0.001; that for GAPVD1 isoform 6 (UniProt Q14C86), 0.037.
Turning to FNTB (UniProt P49356), the log2 fold change was -0.033.
Regarding FKBP4 (UniProt Q02790), the log2 fold change is 0.002.
For the target IFRD1 (UniProt O00458), the log2 fold change was 0.168.
With IFT80 isoform 3 (UniProt Q9P2H3), the log2 fold change is 0.072.
For the target IFI30 (UniProt P13284), the log2 fold change was -0.012.
On the same count and under the same terms, the result for GALNT1 (UniProt Q10472) reads -0.141.
With FUBP3 (UniProt Q96I24), the log2 fold change is 0.036.
The same measure, in the same setting: then ICMT (UniProt O60725), with -0.051; and GCC2 (UniProt Q8IWJ2), with 0.111; and HIC2 (UniProt Q96JB3), with -0.03.
Still for that read-out and setting: the result for HRC (UniProt P23327) reads 0.011; that for HSD17B12 (UniProt Q53GQ0), -0.062; that for HMGCR isoform 3 (UniProt P04035), 0.383 (active).
GOLPH3 (UniProt Q9H4A6): the log2 fold change is -0.005.
As to GEMIN5 (UniProt Q8TEQ6), the log2 fold change was 0.033.
With FUCA2 (UniProt Q9BTY2), the log2 fold change was -0.004.
Take HNRNPH1 (UniProt P31943): the log2 fold change was 0.131.
GNPAT (UniProt O15228): the log2 fold change is -0.014.
In the case of GOPC (UniProt Q9HD26), the log2 fold change was 0.083.
Take HPCAL1 (UniProt P37235): the log2 fold change is -0.015.
The same measure, in the same setting: then GTF2A2 (UniProt P52657), with -0.019; and GSK3A (UniProt P49840), with -0.022.
For HBQ1 (UniProt P09105), the log2 fold change was -0.102.
For HOOK3 (UniProt Q86VS8), the log2 fold change is 0.056.
On the same count and under the same terms, then HEXA (UniProt P06865), with 0.032.
For GGA2 (UniProt Q9UJY4), the log2 fold change was 0.068.
HNRNPC isoform 2 (UniProt P07910): the log2 fold change was 0.281.
In the case of H2AFX (UniProt P16104), the log2 fold change was 0.308.
For the target HDDC2 (UniProt Q7Z4H3), the log2 fold change is 0.

Compound in the next test: CC(C)N(C[C@H]1O[C@@H](n2cnc3c(N)ncnc32)[C@H](O)[C@@H]1O)[C@H]1C[C@@H](CCc2nc3cc(C(C)(C)C)ccc3[nH]2)C1 [pinometostat]
Described as above. In a few lines:
as §1
With GNB2 (UniProt P62879), the log2 fold change was 0.016.
In the case of GTF2B (UniProt Q00403), the log2 fold change is 0.
For the target GTF2E1 (UniProt P29083), the log2 fold change was -0.046.
With GPX4 (UniProt P36969), the log2 fold change was -0.078.
With HMGB3 (UniProt O15347), the log2 fold change was -0.019.
The same measure, in the same setting: then GAPVD1 isoform 6 (UniProt Q14C86), with 0.094; and FNTB (UniProt P49356), with -0.003; and FKBP4 (UniProt Q02790), with -0.032.
As to IFRD1 (UniProt O00458), the log2 fold change is -0.029.
The same measure, in the same setting: the result for IFT80 isoform 3 (UniProt Q9P2H3) reads 0.049; that for IFI30 (UniProt P13284), 0.019.
The same measure, in the same setting: the result for GALNT1 (UniProt Q10472) reads -0.025; that for FUBP3 (UniProt Q96I24), -0.017.
As for ICMT (UniProt O60725), the log2 fold change was -0.02.
GCC2 (UniProt Q8IWJ2): the log2 fold change was 0.198.
In the case of HIC2 (UniProt Q96JB3), the log2 fold change was 0.143.
Same read-out and setting: then HRC (UniProt P23327), with 0.019.
Consider HSD17B12 (UniProt Q53GQ0), for which the log2 fold change was -0.064.
Turning to HMGCR isoform 3 (UniProt P04035), the log2 fold change was 0.014.
For the target GOLPH3 (UniProt Q9H4A6), the log2 fold change is -0.013.
Regarding GEMIN5 (UniProt Q8TEQ6), the log2 fold change was 0.043.
On the same count and under the same terms, the result for FUCA2 (UniProt Q9BTY2) reads 0.036; that for HNRNPH1 (UniProt P31943), 0.031; that for GNPAT (UniProt O15228), -0.018.
For the target GOPC (UniProt Q9HD26), the log2 fold change is 0.174.
On to HPCAL1 (UniProt P37235), for which the log2 fold change was -0.003.
For the target GTF2A2 (UniProt P52657), the log2 fold change is -0.064.
Turning to GSK3A (UniProt P49840), the log2 fold change was -0.031.
As to HBQ1 (UniProt P09105), the log2 fold change was 0.004.
Consider HOOK3 (UniProt Q86VS8), for which the log2 fold change is 0.024.
On to HEXA (UniProt P06865), for which the log2 fold change is -0.043.
GGA2 (UniProt Q9UJY4): the log2 fold change was -0.038.
Same read-out and setting: the result for HNRNPC isoform 2 (UniProt P07910) reads 0.238; that for H2AFX (UniProt P16104), 0.368.
Turning to HDDC2 (UniProt Q7Z4H3), the log2 fold change is -0.076.
